# From PubChem BioAssay AID1159580 (chemical genetic matrix, 2015)
# Where “and” joins values, the source holds several entries; their conditions need not be identical. Equal values may be shown once. The campaign covered roughly 5,500 compounds. About 2,000 (36%) were called active. Not shown: some 18% with an inconclusive outcome. The list shows a part of the results. A number with no mark means an inactive call. Rule as the data show it: active = normalized growth mostly below about 0.91 (no sharp cut-off); inconclusive = no clear call, values can overlap the other calls; inactive = mostly above about 0.92.
# Test: chemical genetic growth profiling, strain panel (AID 1159580);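 also: tested at 20 µM; growth read once vehicle control cultures reached saturation at 30 °C; 1 = growth at the plate median or of vehicle wells; lower values mean less growth of the strain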
# Settings: growth OD
compound,measurement,setting,value
CN(C)CCOC(=O)COc1ccc(Cl)cc1,normalized growth,"S. cerevisiae deletion strains, locus YKL009W, strain mrt4, active compounds read low",1.04
same,normalized growth,"S. cerevisiae deletion strains, locus YKL068W, active compounds read low",1
same,normalized growth,"S. cerevisiae deletion strains, locus YKL085W, strain MDH1 (second series), active compounds read low",1.01
same,normalized growth,"S. cerevisiae deletion strains, locus YKL085W, strain MDH1, active compounds read low",1.01
same,normalized growth,"S. cerevisiae deletion strains, locus YKL160W, strain elf1, active compounds read low",0.972
same,normalized growth,"S. cerevisiae deletion strains, locus YKL190W, strain CNB1, active compounds read low",1.01
same,normalized growth,"S. cerevisiae deletion strains, locus YKR001C, strain vps1, active compounds read low",1.14 [resistant] (active)
same,normalized growth,"S. cerevisiae deletion strains, locus YKR026C, strain gcn3, active compounds read low",0.948
same,normalized growth,"S. cerevisiae deletion strains, locus YKR091W, strain srl3, active compounds read low",0.969
same,normalized growth,"S. cerevisiae deletion strains, locus YLL001W, strain dnm1, active compounds read low",0.959
same,normalized growth,"S. cerevisiae deletion strains, locus YLL026W, active compounds read low",0.969
same,normalized growth,"S. cerevisiae deletion strains, locus YLL041C, strain sdh2, active compounds read low",0.961
same,normalized growth,"S. cerevisiae deletion strains, locus YLR027C, strain aat2, active compounds read low",0.972
same,normalized growth,"S. cerevisiae deletion strains, locus YLR039C, strain RIC1, active compounds read low",1.61 [resistant] (active)
same,normalized growth,"S. cerevisiae deletion strains, locus YLR058C, strain SHM2, active compounds read low",1.02
same,normalized growth,"S. cerevisiae deletion strains, locus YLR102C, strain apc9, active compounds read low",1.02
same,normalized growth,"S. cerevisiae deletion strains, locus YLR113W, strain HOG1, active compounds read low",0.971
same,normalized growth,"S. cerevisiae deletion strains, locus YLR221C, strain rsa3, active compounds read low",0.987
same,normalized growth,"S. cerevisiae deletion strains, locus YLR258W, strain gsy2, active compounds read low",0.965
same,normalized growth,"S. cerevisiae deletion strains, locus YLR262C, strain YPT6 (second series), active compounds read low",1.08
same,normalized growth,"S. cerevisiae deletion strains, locus YLR262C, strain YPT6, active compounds read low",1.85 [resistant] (active)
same,normalized growth,"S. cerevisiae deletion strains, locus YLR268W, strain sec22, active compounds read low",1.15 [resistant] (active)
same,normalized growth,"S. cerevisiae deletion strains, locus YLR320W, strain mms22, active compounds read low",1.01
same,normalized growth,"S. cerevisiae deletion strains, locus YLR330W, strain CHS5, active compounds read low",1.02
same,normalized growth,"S. cerevisiae deletion strains, locus YLR342W, strain FKS1 (second series), active compounds read low",0.953
same,normalized growth,"S. cerevisiae deletion strains, locus YLR342W, strain FKS1, active compounds read low",0.97
same,normalized growth,"S. cerevisiae deletion strains, locus YLR357W, strain rsc2, active compounds read low",1.01
same,normalized growth,"S. cerevisiae deletion strains, locus YLR370C, strain arc18, active compounds read low",0.962
same,normalized growth,"S. cerevisiae deletion strains, locus YLR371W, strain rom2, active compounds read low",1.02
same,normalized growth,"S. cerevisiae deletion strains, locus YLR384C, strain iki3, active compounds read low",0.983
same,normalized growth,"S. cerevisiae deletion strains, locus YLR418C, strain cdc73, active compounds read low",1.21 [resistant] (active)
same,normalized growth,"S. cerevisiae deletion strains, locus YML016C, strain PPZ1, active compounds read low",1.02
same,normalized growth,"S. cerevisiae deletion strains, locus YML032C, strain rad52, active compounds read low",1.07
same,normalized growth,"S. cerevisiae deletion strains, locus YML120C, strain ndi1, active compounds read low",0.966
same,normalized growth,"S. cerevisiae deletion strains, locus YML124C, strain tub3, active compounds read low",1.04
same,normalized growth,"S. cerevisiae deletion strains, locus YMR058W, strain fet3, active compounds read low",0.976
same,normalized growth,"S. cerevisiae deletion strains, locus YMR078C, strain ctf18, active compounds read low",1.05
same,normalized growth,"S. cerevisiae deletion strains, locus YMR125W, strain sto1, active compounds read low",0.965
same,normalized growth,"S. cerevisiae deletion strains, locus YMR129W, active compounds read low",0.973
same,normalized growth,"S. cerevisiae deletion strains, locus YMR205C, strain PFK2, active compounds read low",0.986
same,normalized growth,"S. cerevisiae deletion strains, locus YMR223W, strain ubp8, active compounds read low",1.04
same,normalized growth,"S. cerevisiae deletion strains, locus YMR231W, strain pep5, active compounds read low",0.976
same,normalized growth,"S. cerevisiae deletion strains, locus YMR263W, strain SAP30, active compounds read low",1.05
same,normalized growth,"S. cerevisiae deletion strains, locus YMR307W, strain GAS1, active compounds read low",0.963
same,normalized growth,"S. cerevisiae deletion strains, locus YNL067W, strain RPL9B, active compounds read low",1.06
same,normalized growth,"S. cerevisiae deletion strains, locus YNL071W, strain lat1, active compounds read low",0.988
same,normalized growth,"S. cerevisiae deletion strains, locus YNL128W, strain TEP1, active compounds read low",1.03
same,normalized growth,"S. cerevisiae deletion strains, locus YNL153C, strain GIM3, active compounds read low",1.03 and 0.882
same,normalized growth,"S. cerevisiae deletion strains, locus YNL175C, strain NOP13, active compounds read low",0.949
same,normalized growth,"S. cerevisiae deletion strains, locus YNL183C, strain NPR1, active compounds read low",0.962
same,normalized growth,"S. cerevisiae deletion strains, locus YNL197C, strain WHI3, active compounds read low",0.954
same,normalized growth,"S. cerevisiae deletion strains, locus YNL209W, strain ssb2, active compounds read low",0.974
same,normalized growth,"S. cerevisiae deletion strains, locus YNL224C, strain SQS1, active compounds read low",1.01
same,normalized growth,"S. cerevisiae deletion strains, locus YNL233W, strain BNI4, active compounds read low",1.07
same,normalized growth,"S. cerevisiae deletion strains, locus YNL248C, strain rpa49, active compounds read low",0.996
same,normalized growth,"S. cerevisiae deletion strains, locus YNL250W, strain rad50, active compounds read low",1.01
same,normalized growth,"S. cerevisiae deletion strains, locus YNL271C, strain bni1, active compounds read low",1.04
same,normalized growth,"S. cerevisiae deletion strains, locus YNL298W, strain CLA4, active compounds read low",1.02
same,normalized growth,"S. cerevisiae deletion strains, locus YNL307C, strain MCK1, active compounds read low",1.05
same,normalized growth,"S. cerevisiae deletion strains, locus YNL322C, strain KRE1 (second series), active compounds read low",0.977
same,normalized growth,"S. cerevisiae deletion strains, locus YNL322C, strain KRE1, active compounds read low",1.02
same,normalized growth,"S. cerevisiae deletion strains, locus YNR049C, strain mso1, active compounds read low",0.955
same,normalized growth,"S. cerevisiae deletion strains, locus YNR052C, strain pop2, active compounds read low",1.07
same,normalized growth,"S. cerevisiae deletion strains, locus YOL006C, strain TOP1, active compounds read low",1.01
same,normalized growth,"S. cerevisiae deletion strains, locus YOL012C, strain htz1",1.88
same,normalized growth,"S. cerevisiae deletion strains, locus YOL147C, strain pex11, active compounds read low",1.03
same,normalized growth,"S. cerevisiae deletion strains, locus YOR001W, strain rrp6, active compounds read low",0.947
same,normalized growth,"S. cerevisiae deletion strains, locus YOR061W, strain CKA2, active compounds read low",1.03
same,normalized growth,"S. cerevisiae deletion strains, locus YOR069W, strain VPS5, active compounds read low",1
same,normalized growth,"S. cerevisiae deletion strains, locus YOR070C, strain gyp1, active compounds read low",0.984
same,normalized growth,"S. cerevisiae deletion strains, locus YOR080W, strain dia2, active compounds read low",0.952
same,normalized growth,"S. cerevisiae deletion strains, locus YOR083W, strain WHI5 (second series), active compounds read low",0.994
same,normalized growth,"S. cerevisiae deletion strains, locus YOR083W, strain WHI5, active compounds read low",0.979
same,normalized growth,"S. cerevisiae deletion strains, locus YOR106W, strain vam3, active compounds read low",1
same,normalized growth,"S. cerevisiae deletion strains, locus YOR136W, strain idh2, active compounds read low",1.03
same,normalized growth,"S. cerevisiae deletion strains, locus YOR144C, strain elg1, active compounds read low",1.02
same,normalized growth,"S. cerevisiae deletion strains, locus YOR184W, strain ser1, active compounds read low",1.15 [resistant] (active)
same,normalized growth,"S. cerevisiae deletion strains, locus YOR231W, strain MKK1, active compounds read low",1.05
same,normalized growth,"S. cerevisiae deletion strains, locus YOR265W, strain rbl2, active compounds read low",0.964
same,normalized growth,"S. cerevisiae deletion strains, locus YOR270C, strain vph1, active compounds read low",0.884
same,normalized growth,"S. cerevisiae deletion strains, locus YOR290C, strain snf2, active compounds read low",0.962
same,normalized growth,"S. cerevisiae deletion strains, locus YOR316C, strain cot1, active compounds read low",1.02
same,normalized growth,"S. cerevisiae deletion strains, locus YPL051W, strain arl3, active compounds read low",0.986
same,normalized growth,"S. cerevisiae deletion strains, locus YPL055C, strain LGE1, active compounds read low",1.06 and 1.03
same,normalized growth,"S. cerevisiae deletion strains, locus YPL078C, strain atp4, active compounds read low",0.973
same,normalized growth,"S. cerevisiae deletion strains, locus YPL106C, strain sse1, active compounds read low",0.878
same,normalized growth,"S. cerevisiae deletion strains, locus YPL240C, strain hsp82, active compounds read low",0.957
same,normalized growth,"S. cerevisiae deletion strains, locus YPL241C, strain CIN2, active compounds read low",1.01
same,normalized growth,"S. cerevisiae deletion strains, locus YPL256C, strain CLN2, active compounds read low",1.1
same,normalized growth,"S. cerevisiae deletion strains, locus YPR119W, strain clb2, active compounds read low",1.03
same,normalized growth,"S. cerevisiae deletion strains, locus YPR141C, strain kar3, active compounds read low",1.02
same,normalized growth,"S. cerevisiae deletion strains, locus YPR163C, strain tif3, active compounds read low",1.06
same,normalized growth,"S. cerevisiae deletion strains, locus YPR167C, strain met16, active compounds read low",1.05
same,normalized growth,"S. cerevisiae deletion strains, strain wtn01, active compounds read low",1.04
same,normalized growth,"S. cerevisiae strains, strain wild type, active compounds read low",1.03
